Data on 18 molecules can be found in PubChem BioAssay.

Results filed as inconclusive are left out. Activity calls are given as the source filed them.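 Rule for the calls, unless noted: active = RAM network inhibition above 8.4% in each of two replicates, 3 SD over the compound average; inconclusive = above 8.4% inhibition in only one replicate; inactive = 8.4% inhibition or less in each replicate.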

The nature of test [1]: OD615 S. cerevisiae growth inhibition, permissive medium, pilot counter-assay, permissive growth control for S. cerevisiae lifespan shortening project (AID 705;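 active = growth inhibition above 25% in both replicates, a cutoff set 3 SD above the mean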). The settings on record: OD615, 24 h, at 10 µM, stronger effect = higher value.
A short description of test [2]: Restrictive medium S. cerevisiae growth inhibition, OD615, pilot screen of yeast lifespan reduction project, restrictive growth control (AID 706;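 active = growth inhibition above a set limit, 3 SD over mean compound inhibition, in both replicates, cut at about 43% in these data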;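 note: modified DeaD lifespan yeast strain shifted to restrictive glucose medium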). Conditions: OD615, 48 h, at 10 µM, stronger effect = higher value.
Test [3] can be described thus: viability gain of MRP-1-high H69AR cells under doxorubicin, pilot screen, MRP-1 activator project, CellTiter-Glo, duplicate (AID 807;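 active = viability increase at or above a cutoff of the median across tested compounds plus 3 SD, cut at about 8.5% in these data, passing the limit was not always enough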;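 note: compound pretreatment 18-22 h then 72 h combined with doxorubicin; 0% = doxorubicin alone and 100% = vehicle without doxorubicin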). Conditions: H69AR viability with doxorubicin, CellTiter-Glo luminescence; at 10 µM; stronger effect = higher value. Background: ATP-based viability assays read luminescence as a measure of living cells.
Test [4] in a line: growth suppression of beta-catenin knockout HCT116, pilot screen, human colon tumor cells (AID 823;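 active = cell viability at or below a set limit in both duplicate runs, the limit being the all-compound median minus 4 SD, cut at about 23% in these data, passing the limit was not always enough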;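 note: 0% = wells killed by 20 µM Hyamine and 100% = untreated DMSO cell wells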). Conditions: CellTiter-Glo, 60 h, at 10 µM, stronger effect = lower value.
Test [5] in a line: growth suppression of PTEN-deleted HCT116, pilot screen, cell-based, HCT116 clonal line, CellTiter-Glo (AID 824;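 active = viability at or below 27.92% in each of two runs, the all-compound median minus 4 SD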;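 note: 0% = 20 µM Hyamine control and 100% = vehicle cell control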). Conditions: 60 h, at 10 µM, stronger effect = lower value.
Test [6] is described as follows: RAM signaling pathway blockade in yeast – S. cerevisiae, Pdr1DBD-CYC8 efflux-inhibited sensitized strain, primary screen (AID 1298).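 Note: 0% = DMSO untreated cells without growth and 100% = 10 µM 1-NA-PP1 full growth; higher means more yeast growth rescued from 5-FOA killing.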 The settings on record: S. cerevisiae cbk1-as DSE1-URA3 strain, 5-FOA growth OD615, 2 d; at 50 µM; stronger effect = higher value.
The nature of test [7]: HUVEC growth inhibition – cell-based, human, primary screen (AID 575;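 active = viability at or below 30% in both replicate assays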;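 note: 100% = median of untreated cell wells with 0.1% DMSO on each plate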). The settings on record: HUVEC proliferation, CellTiter-Glo luminescence, 72 h; at 10 µM; stronger effect = lower value.
Test [8] in a line: growth inhibitors of H69AR lung tumor, primary screen, human, duplicate replicates (AID 580;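 active = viability at or under a set limit in both replicates, limit being median viability minus 3 SD, cut at about 48% in these data, passing the limit was not always enough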;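 note: 100% = mean luminescence of untreated wells and 0% = no signal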). The settings on record: H69AR lung tumor cells viability, ATP luminescence, 72 h; at 10 µM; stronger effect = lower value.
Test [9] in a line: reversal of MRP1-mediated doxorubicin resistance, pilot screen, H69AR cells, doxorubicin co-treatment (AID 601;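 active = viability loss from added drug above about 55%, and viability with drug at most 40%, in both replicates, limit read from the data, passing the limit was not always enough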). Conditions: CellTiter-Glo, 72 h, at 10 µM; for differential viability (reversal): stronger effect = higher value.
Test [10] can be described thus: 384-well plate pilot, post-Golgi transport modulator project, inhibition of yeast transport mutant growth (AID 636; in the data active = inhibition above about 31%). The settings on record: absorbance 615 nm, about 18 h, stronger effect = higher value.
Test [11] can be described thus: growth suppression of yeast trafficking mutant, preliminary HTS, modulators of trafficking downstream of Golgi apparatus project, 1536-format plate, OD 615 nm (AID 637; in the data active = inhibition above about 30%). Conditions: yeast transport mutant growth, absorbance 615 nm, 18 h; stronger effect = higher value.
Test [12] can be described thus: inhibitors of the yeast RAM network, pilot screen, dse1pr::URA3 reporter, 5-FOA selection (AID 869;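 active = inhibition over a set limit, the all-compound mean plus 3 SD, in both replicate runs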;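 note: 0% = DMSO wells with no growth and 100% = 10 µM 1-NA-PP1 with full growth; RAM network block rescues cells from 5-FOA so hits raise OD615 growth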). The settings on record: S. cerevisiae dse1pr::URA3 5-FOA growth, OD615, 2 d; at 10 µM; stronger effect = higher value; strain carries analog-sensitive mutant Cbk1 kinase.
The mark [13] stands for this setting: H69AR cells + 2 uM doxorubicin, measured here: viability with 2 uM doxorubicin, stronger effect = lower value.
Where [14] appears, read: H69AR cells, compound alone cytotoxicity.

The term viability denotes a read-out of living cells in per cent, often relative to untreated cells. Consider `Cc1ccc(C)c2[nH]c(=O)c(CCNC(=O)c3cc4ccccc4o3)cc12`, for which the growth inhibition was -2.5% (inactive) in [1] and -11.6% (inactive) in test [2]. Moreover, the viability increase in test [3] is 1.81% (inactive). The viability in test [4] is 95.4% (inactive); in test [5], 91.2% (inactive). In addition, the RAM network inhibition in [6] was 4.18% (inactive).

On to `O=C(Nc1nc2c(s1)CCCC2)c1cccnc1`, for which the growth inhibition in [1] was -5.66% (inactive); in test [2], -5.07% (inactive). The viability increase in test [3] is 0.28% (inactive). Moreover, the values for the viability in test [4] and in test [5] were 100% (inactive) and 92.2% (inactive), respectively. The RAM network inhibition in test [6] is 1.3% (inactive).

As for `Cn1c(Cn2c(=O)sc3ccccc32)nnc1SCC(=O)Nc1ccccc1`, the growth inhibition in test [1] was -7.53% (inactive); in test [2], -2.15% (inactive). In addition, the viability increase in [3] was -1.41% (inactive). In addition, the viability in test [4] was 99.5% (inactive); in test [5], 98.1% (inactive). The RAM network inhibition in test [6] was 13% (inactive).

Take `Cc1ccc(Nc2ncnc3nc[nH]c23)cc1Cl`: the growth inhibition in test [1] is 1.92% (inactive); in test [2] it was 31.3% (inactive). Moreover, the viability increase in test [3] is -1.76% (inactive). Further, the viability in test [4] is 105% (inactive); in test [5], 90.8% (inactive). Also, the RAM network inhibition in test [6] was 4.7% (inactive).

Broadly, the inhibition is the drop in the measured response relative to a control, in per cent. For `COC(=O)c1nc2n(n1)C(c1ccc(OC)c(OC)c1)C(C(=O)OC1CCCCC1)=C(C)N2` (stereo not given), the viability was 88.9% (inactive) in [7]; 83.3% (inactive) in test [8]; 98% in test [9] (setting [13]); 83.3% in test [9] (setting [14]); 97.5% (inactive) in test [4]. Also, the differential viability (reversal) in [9] (H69AR cells + 2 uM doxorubicin) was -14.8% (inactive). The results for the inhibition in [10], in test [11] and in test [12] were -6.49% (inactive), -4% (inactive) and 2.87% (inactive), respectively. Besides, the growth inhibition in [1] was -0.32% (inactive); in test [2], -3.14% (inactive). The viability increase in [3] is -5.23% (inactive). The RAM network inhibition in test [6] is 6.75% (inactive).

For `CCCCn1c(CNC(C)=O)nc2ccccc21`, the growth inhibition was -2.36% (inactive) in test [1] and 0.94% (inactive) in test [2]. The viability increase in [3] was -1.24% (inactive). In addition, the viability in test [4] is 98.1% (inactive); in test [5], 100% (inactive). Besides, in test [6], the RAM network inhibition is 1.93% (inactive).

For `CCOC(=O)N1CCC(N2C(=O)c3ccc(C(=O)Nc4ccc(F)cc4F)cc3C2=O)CC1`, the figures for the growth inhibition in test [1] and in test [2] were -2.61% (inactive) and -7.76% (inactive), respectively. The viability increase in [3] is -6.61% (inactive). Also, the values for the viability in [4] and in test [5] were 91.1% (inactive) and 94.4% (inactive), respectively. In addition, the RAM network inhibition in test [6] was 4.78% (inactive).

As for `Cc1ccc(-c2cc(C(F)F)nc(NCc3cccnc3)n2)cc1`, the viability was 63.9% (inactive) in [7]; 80.3% (inactive) in test [8]; 82.8% in test [9] (setting [13]); 80.3% in [9] (setting [14]); 51% (inactive) in [4]; 64.2% (inactive) in [5]. Also, the differential viability (reversal) in test [9] (H69AR cells + 2 uM doxorubicin) is -2.5% (inactive). Also, the inhibition in test [10] was -2.63% (inactive); in test [11], 0.48% (inactive); in test [12], 1.65% (inactive). Moreover, the growth inhibition in test [1] was 4.57% (inactive); in test [2], -8.25% (inactive). In addition, the RAM network inhibition in test [6] was 0.76% (inactive).

With `CN(C)c1nc2ccc(OCCN3CCCCC3)cc2s1`, the growth inhibition in test [1] is -10.8% (inactive); in test [2], 0.795% (inactive). In addition, the viability increase in test [3] is -0.48% (inactive). For the same molecule, the results for the viability in test [4] and in test [5] were 93% (inactive) and 94.3% (inactive), respectively. Moreover, the RAM network inhibition in test [6] was 4.76% (inactive).

For `C#CCSc1nnc(-c2c[nH]c3ccccc23)n1C`, the values for the growth inhibition in [1] and in [2] were 0.22% (inactive) and 8.42% (inactive), respectively. Further, in test [3], the viability increase was -2.77% (inactive). Moreover, the viability in [4] was 98.3% (inactive); in test [5] it was 93.5% (inactive). For the same molecule, in [6], the RAM network inhibition was -0.92% (inactive).

Regarding `O=C(CSc1nc2ccccc2o1)NCc1ccc2c(c1)OCO2`, the results for the growth inhibition in test [1] and in [2] were -8.6% (inactive) and -2.3% (inactive), respectively. For the same molecule, the viability increase in test [3] is 4.28% (inactive). Besides, the viability is 94.8% (inactive) in test [4] and 83.9% (inactive) in [5]. For the same molecule, the RAM network inhibition in [6] was 2.68% (inactive).

Regarding `CCOC(=O)c1c(CN2CCCCC2)n(C)c2cc(Br)c(O)c(CN(C)C)c12`, the figures for the growth inhibition in test [1] and in test [2] were -16.8% (inactive) and 5.7% (inactive), respectively. Besides, in [3], the viability increase was -2.65% (inactive). The viability in [4] is 75.7% (inactive); in test [5], 79.5% (inactive). In [6], the RAM network inhibition is 0.94% (inactive).

In the case of `CC1(C)Cc2c(c(=S)nc(-c3ccccc3)n2CCCN2CCOCC2)CO1`, the growth inhibition is -12.8% (inactive) in [1] and 6.05% (inactive) in test [2]. Besides, the viability increase in test [3] was -3.1% (inactive). Moreover, in test [4], the viability was 97.2% (inactive). Further, the RAM network inhibition in test [6] was 2.19% (inactive).

For `COCCn1c(=O)[nH]c2cc(C(=O)NCCCN3CCN(c4ccc(F)cc4)CC3)ccc2c1=O`, the viability in test [7] is 97.8% (inactive); in test [8], 100% (inactive); in test [9] (setting [13]), 96.6%; in test [9] (setting [14]), 100%; in test [4], 86.2% (inactive). Moreover, the differential viability (reversal) in [9] (H69AR cells + 2 uM doxorubicin) is 3.64% (inactive). Besides, the results for the inhibition in test [10], in test [11] and in test [12] were 0% (inactive), -2.38% (inactive) and 0.63% (inactive), respectively. The figures for the growth inhibition in test [1] and in [2] were -12.8% (inactive) and -0.415% (inactive), respectively. For the same molecule, the viability increase in [3] is -0.08% (inactive). For the same molecule, the RAM network inhibition in test [6] is 8.31% (inactive).

`COc1ccc(C2C(C(C)=O)=C(O)C(=O)N2CCN(C)C)cc1OC` (stereo not given): the growth inhibition in test [1] is -17.7% (inactive); in [2], -12.3% (inactive). For the same molecule, in test [3], the viability increase is 0.21% (inactive). Besides, the viability in [4] is 92.6% (inactive); in test [5], 96.9% (inactive). Also, in test [6], the RAM network inhibition was 1.99% (inactive).

For `CCn1c(=O)c2cc(C(=O)Nc3cc(C)on3)sc2c2ccccc21`, the growth inhibition in [1] was -16.6% (inactive); in test [2], -25.2% (inactive). Moreover, the viability increase in test [3] is -6.36% (inactive). The viability was 92.1% (inactive) in test [4] and 71.5% (inactive) in test [5]. For the same molecule, the RAM network inhibition in test [6] is 4.19% (inactive).

`CC(c1ccco1)N(C(=O)c1ccc(S(=O)(=O)N2CCCCC2)cc1)c1ccccn1` (stereo not given): the viability is 87.5% (inactive) in [7]; 86% (inactive) in test [8]; 94.2% in test [9] (setting [13]); 86% in test [9] (setting [14]); 97.4% (inactive) in test [4]. Besides, the differential viability (reversal) in [9] (H69AR cells + 2 uM doxorubicin) is -8.22% (inactive). Further, the figures for the inhibition in [10], in [11] and in test [12] were -4.03% (inactive), 1.27% (inactive) and 1.19% (inactive), respectively. The growth inhibition in test [1] was -17.7% (inactive); in test [2] it was 2.26% (inactive). Besides, the viability increase in test [3] is -4.13% (inactive). Moreover, the RAM network inhibition in test [6] is 3.18% (inactive).

In the case of `COc1ccc(C(=O)c2oc3ccc(Br)cc3c2NC(C)=O)cc1`, the growth inhibition in [1] is -2.44% (inactive); in test [2] it was -3.18% (inactive). For the same molecule, the viability increase in [3] is -3.96% (inactive). Further, the viability in test [4] is 97.7% (inactive); in test [5], 104% (inactive). Besides, in test [6], the RAM network inhibition is 1.07% (inactive).
